B1: GBRAP_42_5723 (protein)
chain: MYLVNLEVVVATREELERAIAIWRERNARYRKEKGIIIRLTIAAPEEAAELAAEAEAESAELAKEADKELDWVVVAASADEVGDAIDIAVDLALEERKEE
B2: GBRAP_35_5569 (protein)
chain: STDETIVEMTVNTIEALTLAVPDLDPATLETITRQVVALAREVIEDIKNNLEGLKRILEALRALLAAIRARGLDDPHLQAAAAAVEEAIRLAEKAIKEAE
B3: GBRAP_184_5315 (protein)
chain: EVIRRFITVETKEEAEKKLKEIKEEIKKSGKKYTVYIEVKNPTKELIDTVFEEIKKMKEEGVDADFILVVEEPVDEEMEDYIVEKAKEAGARAVIALPEE
B4: GBRAP_11_2707 (protein)
chain: KKEKLKEIAKLAAEAAALTEQLLKEGVDNKELQAKLTAKIKELTELVKKYADESLKKLAEIAKELWEKALADPENKEQYLKELLATLRVLEGQALLEIEE
B5: GBRAP_52_6040 (protein)
chain: MRERMRRLAREIVELVRAGRLEEARERIRELVETLSLEELELLGEELAELAREAEPEDLDAVMEVALMLADELEKAGYPEVFADDLEARVARAAVENLER
B6: GBRAP_11_2896 (protein)
chain: KKEKLKEAAELAEKAAKLLEELIKEGPDNEELRKKAEEALEKLLELAKKYLDESSVELAESALELFEKAKEDPENAKEYLEQALAYVRVLEGQVLLEIEE
B7: GBRAP_43_5752 (protein)
chain: MEEIIEGAVDFATLAAEDPNISEEQKLKIAKDVFEIVADEGIKLPEELSKLTRALAKSLSLEQLKELLKHLKELAEKYPELKEDFEANAKIIEEAIKKKE
B8: GBRAP_35_5553 (protein)
chain: DFDKEVIEMVRATAEDLLLAVDDLPVDTLITMATQIAELTLKVAKDEKENKEELKELLEATLELLDAVIEKAEKEGAPEEDIEKLRKLKKELEEALKEAE
B9: GBRAP_160_4282 (protein)
chain: GEKLKELAEELREDRDEILSLVDKISAEEVRTFAVTSLGSILMEAIDGELLTDEEEDELAKIIDDLEAELDALKDASPEEIRAAIEKHFDKAIELLEKAA
B10: GBRAP_125_3047 (protein)
chain: SLEELVEALRLLAKKLGYSEEEVEEIARLARKYGVKGTLIAILLAEGEEELAELAAKLTDEQVAEVLLELKAWLEENPDASKEEVLKKLRELLEKALAKT
B11: GBRAP_52_5975 (protein)
chain: MREEMRRLAEEAVALMLAGDREGARALLEEIAETKTEEEITLFMEELAELAKTATPEERDAIVEVALLAEDIWLEAGFDEALADSNVARVAAAAYAAEQA
B12: GBRAP_128_3472 (protein)
chain: GVEEVRKWTKEVMEKMKTADDEEFRELATELAERLLTLPLEEVEAAVEVIKEHLPELTAEKLEILAEVLREARPQATPEKAALFADVESEALLLAEELEE
B13: GBRAP_52_5855 (protein)
chain: SKEKMRKLAEELLKLKLAGKEEELEKKVKELVATLSEEEILELLKELAELAKKANKEEAEAIAEVAELLADEAEKAGFDEDELSYELAKVYAAAYKVLQK
B14: GBRAP_35_5567 (protein)
chain: SFDETTAEMMVNTIEALTEAVEDIDPETLKTITEQITKAAKKVIEEIKDNKEALEKIKKALEKLLKALEKRGLDDPNVKAAAEAVKEAIKEAEKAIKEAE
B15: GBRAP_52_6372 (protein)
chain: REAEARAIVDELLALAEAGDEEGVEALVREVLASGDGALQAAVLREIRRRLEARDHPDPEALLRLAAIVADEVLEAEVDSPEVWAALTALAAAALALERA
B16: GBRAP_160_4778 (protein)
chain: SEKVEELKKSIEEAKEEILESIDTESPEETIIVVKGETGLILAEAYELEIDNDELEDALDEIGDELIEEMKKNKNASKEELKKIVEEYTEKALKKIEELT
B17: GBRAP_43_5750 (protein)
chain: MEEIIEGHVDFALLAAEDPNISEEQKLKIAKDTFDILADENISLPEESSKLTEALAKSLSLEQLKELLAHLKELAKKYPELKELFDKNSKIIEEAIKKLE
B18: GBRAP_80_6795 (protein)
chain: AEERLKKALEEIEKLDKELAKKVKEIVEIAREMGVSTEDLADFAEAIAELLKLDKEKARELVEELKEELEELKKEGNKAEAEAAVRVYAGEALLEVEELE
B19: GBRAP_160_4201 (protein)
chain: SEKVEKVIRLLREETERVIAEVPELSREEVANLADVEYGSVLMEAVELGIENDEILDTIADAADEIRRFLEENRDASVEEIKRGIREITERAIEEIKKIA

Over roughly 4,500 sequences, “median log2 fold change of GCK-ALFA target abundance (FLAG IP / Myc IP barcode read proportion)” has its median near 0.078; the lowest 2% begin near -0.6. The entries come from a sample that favours the lowest values as a whole.

19 molecules from the supplement of paper PMC12632987 can be followed below.

GABARAP, O95166, sequence (O95166 whole entry, the tested form may be a part): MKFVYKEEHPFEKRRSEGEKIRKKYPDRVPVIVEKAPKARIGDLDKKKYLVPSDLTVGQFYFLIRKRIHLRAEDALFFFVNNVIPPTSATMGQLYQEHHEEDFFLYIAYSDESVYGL

The test addresses GABARAP, O95166. The test is described as follows: median log2 fold change of GCK-ALFA target abundance (FLAG IP / Myc IP barcode read proportion) (log2 ratio); each designed protein is fused to an ALFA-tag nanobody in HEK293 cells to bring the named protein to FLAG-tagged glucokinase (GCK); Myc marks an untargeted standard; higher = target protein stabilised (more abundant). The conditions noted are these: target protein: 3xFLAG-MCP-GCK-ALFA reporter; HEK293 landing pad (RPLP). Put shortly:
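HEK293 landing-pad cells received a recombined binder library fused to the ALFA nanobody and were induced with 2 μg mL^−1 doxycycline, then transfected with a plasmid encoding a FLAG-tagged target and a Myc-tagged standard. Lysates were collected after 48 h for anti-FLAG and anti-Myc immunoprecipitation, and the circular RNA barcodes were reverse transcribed, amplified and sequenced. Target abundance for each binder is the median log2 ratio of FLAG to Myc barcode read proportions. Barcodes had to reach a proportion of at least 10^−7 in both replicates, each binder needed at least 3 barcodes per replicate, a pseudocount of 10^−6 was applied, and the two replicates were pooled.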
As for B1, the “median log2 fold change” value was determined as 0.104. B2: the “median log2 fold change” value is -0.994. As to B3, the “median log2 fold change” value turned out to be 0.243. With B4, the “median log2 fold change” value amounted to 0.13.

Take B5: the “median log2 fold change” value is -0.365. The same measure for B6: 0.203; for B7: 0.108; for B8: -0.742. Then B9, with -0.356; and B10, with -0.274. The same measure for B11: 0.107; for B12: 0.00124; for B13: -0.0898. B14: the “median log2 fold change” value came to 0.378. Take B15: the “median log2 fold change” value is -0.638. Then B16, with 0.139; and B17, with 0.475. The same measure for B18: 0.0713. The same measure for B19: -0.204.
